Test results: PubChem BioAssay (NCI)
About 83,000 compounds went through this panel and 20% of them were active in at least one assay; those are over-represented in the sample as a whole.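 Step 1: grow cells in 96-well plates. Step 2: add test compound at a single concentration. Step 3: incubate 48 h. Step 4: record percent growth.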 Unmarked numbers belong to inactive results. Calls of active or inactive are those of the source. Rule for the calls: active = growth percent below 10; inactive = the rest.

Experiments:
Assay in all cases: NCI-60 one-dose screen, 48 h (100 = growth as untreated, 0 = no growth, -100 = all killed)
Details in all cases: 10 µM unless noted
SK-MEL-2 melanoma = system: SK-MEL-2 melanoma
EKVX NSCLC = system: EKVX NSCLC
SN12C renal = system: SN12C renal
UO-31 renal = system: UO-31 renal
TK-10 renal = system: TK-10 renal
ACHN renal = system: ACHN renal
CAKI-1 renal = system: CAKI-1 renal
A498 renal = system: A498 renal
CCRF-CEM leukemia = system: CCRF-CEM leukemia
MOLT-4 leukemia = system: MOLT-4 leukemia

SMILES	growth (SK-MEL-2 melanoma)	growth (EKVX NSCLC)	growth (SN12C renal)	growth (UO-31 renal)	growth (TK-10 renal)	growth (ACHN renal)	growth (CAKI-1 renal)	growth (A498 renal)	growth (CCRF-CEM leukemia)	growth (MOLT-4 leukemia)
CC/C(Cc1ccccc1)=C(/c1ccc(O)cc1)c1ccc(OCCN2CCCC2)cc1	-52.3% (active)	-21.4% (active)	-11.6% (active)	-79.8% (active)	13.1%	-68.5% (active)	-72.4% (active)	54.9%	-33.3% (active)	-22.7% (active)
COc1ccc(/C(=C/c2ccc3ccccc3c2)c2nn[nH]n2)cc1OC	40.3%	43.9%	37.2%	41.4%	54.5%	54.4%	23.3%	14.5%	19.7%	37.8%
Brc1cccc(-c2nc(-c3ccc4c(c3)OCCO4)co2)c1	37.6% [25 µM]	51.5% [25 µM]	54% [25 µM]	70% [25 µM]	84.7% [25 µM]	85.4% [25 µM]	52.3% [25 µM]	23.5% [25 µM]	51.6% [25 µM]	45.4% [25 µM]
C=C1CCC2C3(C)COC(c4ccccc4Br)OC3CCC2(C)C1C/C=C1/C(=O)OCC1OC(C)=O (configuration not stated)	-37.4% (active)	-3.86% (active)	-43.7% (active)	26%	-48.5% (active)	-80.2% (active)	-32.4% (active)	42.8%	–	-45.5% (active)
O=C1c2cccnc2C(=O)c2c1c(C(=O)OCCN1CCCCC1)c1ccccn21	-45.4% (active)	4.44% (active)	-68.8% (active)	-12.7% (active)	-14.3% (active)	-66% (active)	2.16% (active)	47.3%	-8.77% (active)	-19.1% (active)
CNc1cc2nc3cc(NC)c(C)cc3cc2cc1C	48.5%	-0.852% (active)	14.2%	34.5%	24.5%	20.6%	7.63% (active)	16.5%	40.9%	1.13% (active)
CC(=O)O[C@H]1CC[C@]2(C)[C@H]3CC[C@@H]4[C@H]5[C@H](C(C)C)CC[C@]5(C(=O)OCC(CO)(CO)N=C(N)N)CC[C@@]4(C)[C@]3(C)CC[C@H]2C1(C)C	102%	88.7%	13.7%	55.1%	88%	83.4%	81.1%	113%	11.3%	0.198% (active)
COc1cc(C(=O)/C=C/c2c(C)n([O-])c3ccc(C)cc3[n+]2=O)cc(OC)c1OC	84.3%	50.8%	60%	-27.3% (active)	26.6%	-40.9% (active)	6.71% (active)	95.3%	–	-30.2% (active)
O=C(/C=C\c1ccc2ccccc2n1)c1cc(Cl)ccc1O	-9.71% (active)	85.9%	110%	65.2%	95.1%	89.5%	44.9%	113%	–	54.2%
Nc1nc(-c2ccc(F)cc2)cc(-c2cnn(-c3ccccc3)n2)n1	96%	99.7%	111%	86.8%	121%	100%	86.2%	85.9%	103%	104%
COc1cccc(-c2nc3sccn3c2-c2ccnc(NCCCNS(=O)(=O)c3ccc(Cl)cc3)c2)c1	45.3%	47.8%	41.1%	11.9%	83.1%	36.3%	32.6%	38.7%	23.2%	21.6%
CSc1ncnc2c1ncn2C1CCCO1 (configuration not stated)	99.3%	95.6%	99.1%	92.1%	106%	99%	79.1%	146%	109%	106%
O=C(O)c1ccccc1Nc1cccc(S(F)(F)(F)(F)F)c1	83.6%	99.3%	96.4%	85.6%	87.8%	98.4%	94.6%	95.1%	98.4%	88.1%
